What follows are molecules tested on Trichuris muris adult worms (assay: mean motility score (Paragon pixel variance) of adult worms (arbitrary units); higher = more motile worms, i.e. less anthelmintic effect; extreme values may be limits of the assay). Settings: 100 µM; 24 h.
Description: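 Primary ex vivo screen of 409 approved drugs against adult Trichuris muris worms: one worm per well in RPMI-1640 with penicillin/streptomycin, 100 µM drug in 1% DMSO, 37 °C, 5% CO2 for 24 h. Motility was recorded with INVAPP (200-frame movies) and scored with the Paragon pixel-variance algorithm. Values are means of triplicate wells run on three occasions; levamisole was the positive control and DMSO the negative control.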

| Compound | mean motility score |
| --- | --- |
| CCCCOc1ccc(OCCCN2CCOCC2)cc1.Cl [pramoxine hydrochloride] | 1260 |
| Cn1cnc([N+](=O)[O-])c1Sc1ncnc2nc[nH]c12 [azathioprine] | 3550 |
| CC(CCc1ccc(O)cc1)NCCc1ccc(O)c(O)c1 (stereo not given) [dobutamine] | 2870 |
| Nc1ncnc2c1ncn2[C@@H]1O[C@H](COP(=O)(O)O)[C@@H](O)[C@H]1O [adenosine phosphate] | 4280 |
| Cc1c(O)cccc1C(=O)N[C@@H](CSc1ccccc1)[C@H](O)CN1C[C@H]2CCCC[C@H]2C[C@H]1C(=O)NC(C)(C)C [nelfinavir] | 1430 |
| C[C@H](O)C(=O)Nc1c(I)c(C(=O)NC(CO)CO)c(I)c(C(=O)NC(CO)CO)c1I [iopamidol] | 2190 |
| COc1ccc2cc(CCC(C)=O)ccc2c1 [nabumetone] | 2720 |
| O=C(COc1ccc(Cl)cc1)N1CCN(Cc2ccc3c(c2)OCO3)CC1 [fipexide] | 241 |
| COc1ccc2c(c1)c(CC(=O)O)c(C)n2C(=O)c1ccc(Cl)cc1 [indomethacin] | 2460 |
| COC(=O)c1ccccc1O [methyl salicylate] | 3260 |
| NCCS(=O)(=O)O [taurine] | 1780 |
| C=CC[C@@H]1/C=C(\C)C[C@H](C)C[C@H](OC)[C@H]2O[C@@](O)(C(=O)C(=O)N3CCCC[C@H]3C(=O)O[C@H](/C(C)=C/[C@@H]3CC[C@@H](O)[C@H](OC)C3)[C@H](C)[C@@H](O)CC1=O)[C@H](C)C[C@@H]2OC [tacrolimus] | 0 |
| CCCCCCCCCCC[C@@H](C[C@@H]1OC(=O)[C@H]1CCCCCC)OC(=O)[C@H](CC(C)C)NC=O [orlistat] | 3180 |
| C(=C\c1ccccc1)/CN1CCN(C(c2ccccc2)c2ccccc2)CC1 [cinnarizine] | 1640 |
| CC(=O)Nc1cccc(-n2c(=O)n(C3CC3)c(=O)c3c(Nc4ccc(I)cc4F)n(C)c(=O)c(C)c32)c1 [trametinib] | 2980 |
| CC(=O)OCC(=O)[C@@]1(O)CC[C@H]2[C@@H]3CCC4=CC(=O)CC[C@]4(C)[C@H]3[C@@H](O)C[C@@]21C [hydrocortisone acetate] | 3080 |
| NCCNCCNCCN [trientine] | 2070 |
| OCC(S)CS (stereo not given) [dimercaprol] | 1550 |
| CCOC(=O)C1=C(C)NC(C)=C(C(=O)OC)C1c1cccc([N+](=O)[O-])c1 (stereo not given) [nitrendipine] | 0 |
| Cc1ncc([N+](=O)[O-])n1CC(C)O (stereo not given) [secnidazole] | 2540 |

| Compound | mean motility score |
| --- | --- |
| CCCCCCCCCCCCCCCCOP(=O)([O-])OCC[N+](C)(C)C [miltefosine] | 2810 |
| CCOC(=O)N1CCC(=C2c3ccc(Cl)cc3CCc3cccnc32)CC1.Cl [loratadine hydrochloride] | 0 |
| CC(O)(P(=O)(O)O)P(=O)(O)O [etidronic acid] | 3300 |
| CCCN(CCc1cccs1)[C@H]1CCc2c(O)cccc2C1 [rotigotine] | 3100 |
| CCCc1nc(C)c2c(=O)nc(-c3cc(S(=O)(=O)N4CCN(CC)CC4)ccc3OCC)[nH]n12 [vardenafil] | 2160 |
| C[C@H](Cc1cc2c(c(C(N)=O)c1)N(CCCO)CC2)NCCOc1ccccc1OCC(F)(F)F [silodosin] | 3810 |
| c1ccc(CC2=NCCN2)cc1 [tolazoline] | 1230 |
| CCOC(=O)Nc1ccc2c(c1)N(C(=O)CCN1CCOCC1)c1ccccc1S2.Cl [moricizine hydrochloride] | 5 |
| O=P(O)(O)C(O)(Cn1ccnc1)P(=O)(O)O [zoledronic acid] | 1210 |
| Cl.Nc1c2c(nc3ccccc13)CCCC2 [tacrine hydrochloride] | 2770 |
| COc1c2occc2cc2ccc(=O)oc12 [methoxsalen] | 4190 |
| CC[N+](CC)(CCNC(=O)C(=O)NCC[N+](CC)(CC)Cc1ccccc1Cl)Cc1ccccc1Cl [ambenonium] | 3180 |
| NS(=O)(=O)c1cc2c(cc1C(F)(F)F)NCNS2(=O)=O [hydroflumethiazide] | 1060 |
| C#Cc1cccc(Nc2ncnc3cc(OCCOC)c(OCCOC)cc23)c1 [erlotinib] | 1720 |
| CCCc1cc(C(N)=S)ccn1 [protionamide] | 2460 |
| CN1CCN(CCCN2c3ccccc3Sc3ccc(C(F)(F)F)cc32)CC1.Cl.Cl [trifluoperazine dihydrochloride] | 0 |
| CC(=O)Oc1cccc2c1C(=O)c1c(OC(C)=O)cc(C(=O)O)cc1C2=O [diacerein] | 0 |
| CC(N/C(=N/C#N)Nc1ccncc1)C(C)(C)C.O (stereo not given) [pinacidil monohydrate] | 2490 |
| CC1=CC(=O)c2ccccc2C1=O [menadione] | 361 |
| Nc1ccc(S(=O)(=O)Nc2ccnn2-c2ccccc2)cc1 [sulfaphenazole] | 3280 |

— the supplement of paper PMC10503962
